About 2,000 (36%) of roughly 5,500 compounds were called active. Another 18% or so got no clear call; they are omitted. No stated cut-off is given here; in the data, active means normalized growth mostly below about 0.91 (no sharp cut-off); inconclusive means no clear call, values can overlap the other calls; inactive means mostly above about 0.92. The list shows a part of the results.
Assay: chemical genetic growth profiling, strain panel (AID 1159580);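 further: tested at 20 µM; growth read once vehicle control cultures reached saturation at 30 °C; 1 = growth at the plate median or of vehicle wells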
Conditions: growth OD

Measured: normalized growth

C=C[C@H]1CN2CC[C@H]1C[C@@H]2[C@H](O)c1ccnc2ccccc12
inactive: S. cerevisiae deletion strains, locus YKL009W, strain mrt4, stronger effect = lower value 0.976 | S. cerevisiae deletion strains, locus YKL068W, stronger effect = lower value 0.979 | S. cerevisiae deletion strains, locus YKL085W, strain MDH1 (second series), stronger effect = lower value 0.972 | S. cerevisiae deletion strains, locus YKL085W, strain MDH1, stronger effect = lower value 0.972 | S. cerevisiae deletion strains, locus YKL160W, strain elf1, stronger effect = lower value 0.991 | S. cerevisiae deletion strains, locus YKL190W, strain CNB1, stronger effect = lower value 0.99 | S. cerevisiae deletion strains, locus YKR001C, strain vps1, stronger effect = lower value 0.997 | S. cerevisiae deletion strains, locus YKR026C, strain gcn3, stronger effect = lower value 0.991 | S. cerevisiae deletion strains, locus YKR091W, strain srl3, stronger effect = lower value 0.979 | S. cerevisiae deletion strains, locus YLL001W, strain dnm1, stronger effect = lower value 0.989 | S. cerevisiae deletion strains, locus YLL026W, stronger effect = lower value 0.995 | S. cerevisiae deletion strains, locus YLL041C, strain sdh2, stronger effect = lower value 0.987 | S. cerevisiae deletion strains, locus YLR027C, strain aat2, stronger effect = lower value 0.992 | S. cerevisiae deletion strains, locus YLR039C, strain RIC1, stronger effect = lower value 0.98 | S. cerevisiae deletion strains, locus YLR058C, strain SHM2, stronger effect = lower value 0.992 | S. cerevisiae deletion strains, locus YLR102C, strain apc9, stronger effect = lower value 0.988 | S. cerevisiae deletion strains, locus YLR113W, strain HOG1, stronger effect = lower value 0.967 | S. cerevisiae deletion strains, locus YLR221C, strain rsa3, stronger effect = lower value 1.02 | S. cerevisiae deletion strains, locus YLR258W, strain gsy2, stronger effect = lower value 0.991 | S. cerevisiae deletion strains, locus YLR262C, strain YPT6 (second series), stronger effect = lower value 1.01 | S. cerevisiae deletion strains, locus YLR262C, strain YPT6, stronger effect = lower value 0.983 | S. cerevisiae deletion strains, locus YLR268W, strain sec22, stronger effect = lower value 0.937 | S. cerevisiae deletion strains, locus YLR320W, strain mms22, stronger effect = lower value 0.998 | S. cerevisiae deletion strains, locus YLR330W, strain CHS5, stronger effect = lower value 0.986 | S. cerevisiae deletion strains, locus YLR342W, strain FKS1 (second series), stronger effect = lower value 1.11 | S. cerevisiae deletion strains, locus YLR342W, strain FKS1, stronger effect = lower value 0.984 | S. cerevisiae deletion strains, locus YLR357W, strain rsc2, stronger effect = lower value 0.976 | S. cerevisiae deletion strains, locus YLR370C, strain arc18, stronger effect = lower value 0.994 | S. cerevisiae deletion strains, locus YLR371W, strain rom2, stronger effect = lower value 0.977 | S. cerevisiae deletion strains, locus YLR384C, strain iki3, stronger effect = lower value 0.995 | S. cerevisiae deletion strains, locus YLR418C, strain cdc73, stronger effect = lower value 0.982 | S. cerevisiae deletion strains, locus YML016C, strain PPZ1, stronger effect = lower value 0.999 | S. cerevisiae deletion strains, locus YML032C, strain rad52, stronger effect = lower value 0.968 | S. cerevisiae deletion strains, locus YML120C, strain ndi1, stronger effect = lower value 1.01 | S. cerevisiae deletion strains, locus YML124C, strain tub3, stronger effect = lower value 0.986 | S. cerevisiae deletion strains, locus YMR058W, strain fet3, stronger effect = lower value 0.982 | S. cerevisiae deletion strains, locus YMR078C, strain ctf18, stronger effect = lower value 0.983 | S. cerevisiae deletion strains, locus YMR125W, strain sto1, stronger effect = lower value 0.977 | S. cerevisiae deletion strains, locus YMR129W, stronger effect = lower value 0.988 | S. cerevisiae deletion strains, locus YMR205C, strain PFK2, stronger effect = lower value 0.988 | S. cerevisiae deletion strains, locus YMR223W, strain ubp8, stronger effect = lower value 1.01 | S. cerevisiae deletion strains, locus YMR231W, strain pep5, stronger effect = lower value 0.979 | S. cerevisiae deletion strains, locus YMR263W, strain SAP30, stronger effect = lower value 0.989 | S. cerevisiae deletion strains, locus YMR307W, strain GAS1, stronger effect = lower value 1.09 | S. cerevisiae deletion strains, locus YNL067W, strain RPL9B, stronger effect = lower value 0.977 | S. cerevisiae deletion strains, locus YNL071W, strain lat1, stronger effect = lower value 0.988 | S. cerevisiae deletion strains, locus YNL128W, strain TEP1, stronger effect = lower value 0.982 | S. cerevisiae deletion strains, locus YNL153C, strain GIM3, stronger effect = lower value 0.991 | S. cerevisiae deletion strains, locus YNL183C, strain NPR1, stronger effect = lower value 0.951 | S. cerevisiae deletion strains, locus YNL209W, strain ssb2, stronger effect = lower value 0.995 | S. cerevisiae deletion strains, locus YNL233W, strain BNI4, stronger effect = lower value 0.985 | S. cerevisiae deletion strains, locus YNL248C, strain rpa49, stronger effect = lower value 0.982 | S. cerevisiae deletion strains, locus YNL250W, strain rad50, stronger effect = lower value 0.986 | S. cerevisiae deletion strains, locus YNL271C, strain bni1, stronger effect = lower value 0.983 | S. cerevisiae deletion strains, locus YNL298W, strain CLA4, stronger effect = lower value 0.985 | S. cerevisiae deletion strains, locus YNL307C, strain MCK1, stronger effect = lower value 0.992 | S. cerevisiae deletion strains, locus YNL322C, strain KRE1 (second series), stronger effect = lower value 0.975 | S. cerevisiae deletion strains, locus YNL322C, strain KRE1, stronger effect = lower value 0.992 | S. cerevisiae deletion strains, locus YNR049C, strain mso1, stronger effect = lower value 0.986 | S. cerevisiae deletion strains, locus YNR052C, strain pop2, stronger effect = lower value 0.992 | S. cerevisiae deletion strains, locus YOL006C, strain TOP1, stronger effect = lower value 0.992 | S. cerevisiae deletion strains, locus YOL012C, strain htz1 1.51 | S. cerevisiae deletion strains, locus YOL147C, strain pex11, stronger effect = lower value 0.979 | S. cerevisiae deletion strains, locus YOR001W, strain rrp6, stronger effect = lower value 1.01 | S. cerevisiae deletion strains, locus YOR061W, strain CKA2, stronger effect = lower value 0.986 | S. cerevisiae deletion strains, locus YOR069W, strain VPS5, stronger effect = lower value 0.997 | S. cerevisiae deletion strains, locus YOR070C, strain gyp1, stronger effect = lower value 1 | S. cerevisiae deletion strains, locus YOR080W, strain dia2, stronger effect = lower value 0.985 | S. cerevisiae deletion strains, locus YOR083W, strain WHI5, stronger effect = lower value 0.991 | S. cerevisiae deletion strains, locus YOR106W, strain vam3, stronger effect = lower value 0.999 | S. cerevisiae deletion strains, locus YOR136W, strain idh2, stronger effect = lower value 1 | S. cerevisiae deletion strains, locus YOR144C, strain elg1, stronger effect = lower value 0.983 | S. cerevisiae deletion strains, locus YOR184W, strain ser1, stronger effect = lower value 0.982 | S. cerevisiae deletion strains, locus YOR231W, strain MKK1, stronger effect = lower value 0.983 | S. cerevisiae deletion strains, locus YOR265W, strain rbl2, stronger effect = lower value 1 | S. cerevisiae deletion strains, locus YOR270C, strain vph1, stronger effect = lower value 1 | S. cerevisiae deletion strains, locus YOR290C, strain snf2, stronger effect = lower value 0.982 | S. cerevisiae deletion strains, locus YOR316C, strain cot1, stronger effect = lower value 0.972 | S. cerevisiae deletion strains, locus YPL051W, strain arl3, stronger effect = lower value 0.994 | S. cerevisiae deletion strains, locus YPL055C, strain LGE1, stronger effect = lower value 0.997 | S. cerevisiae deletion strains, locus YPL078C, strain atp4, stronger effect = lower value 0.99 | S. cerevisiae deletion strains, locus YPL106C, strain sse1, stronger effect = lower value 0.967 | S. cerevisiae deletion strains, locus YPL240C, strain hsp82, stronger effect = lower value 0.999 | S. cerevisiae deletion strains, locus YPL241C, strain CIN2, stronger effect = lower value 0.989 | S. cerevisiae deletion strains, locus YPL256C, strain CLN2, stronger effect = lower value 0.978 | S. cerevisiae deletion strains, locus YPR119W, strain clb2, stronger effect = lower value 0.974 | S. cerevisiae deletion strains, locus YPR141C, strain kar3, stronger effect = lower value 0.981 | S. cerevisiae deletion strains, locus YPR163C, strain tif3, stronger effect = lower value 0.977 | S. cerevisiae deletion strains, locus YPR167C, strain met16, stronger effect = lower value 0.979 | S. cerevisiae deletion strains, strain wtn01, stronger effect = lower value 0.98 | S. cerevisiae strains, strain wild type, stronger effect = lower value 1
